Screening data from PubChem.
Most compounds without a hit are left out; they make up all but 2.3% or so of the library.
aSyn rescue: alpha-synuclein toxicity inhibition in yeast | Yeast expressing alpha-synuclein, growth rescue, BacTiter-Glo, 24 h | Potency, µM (titrated, usually from 46.1 µM), inactives show top-dose growth rescue (activation), actives largely listed as activators | 0.14% of 370,000 active; also: % of control where 0% means no effect; nearly all actives have a fitted effect of over 65% in size
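Rescue of yeast growth: cells expressing toxic alpha-synuclein, induced in galactose at OD600 0.02, incubated with compound 24 h at 30 C. ATP luminescence quantified growth; inhibitors of toxicity appear as activators.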
Chronic BCR inh: inhibitors of chronic active B-cell receptor signaling; AID 493014; 0.05% of 340,000 active; ABC-DLBCL IkBa-CBG/CBR reporter, luminescence ratio, 4 h; Potency, µM (titrated, usually from 46.1 µM), for the others: at the highest dose activity change, negative = inhibition, most hits filed as inhibitors; active = well fitted inhibition curve with a large enough effect in the signal ratio, with a control signal flat, not every such curve was filed as active; inconclusive = small, poorly fitted or top-dose-only effect, or effect the other way, or a change in a side signal; the % refers to the signal ratio;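 also: plate controls were basal doxycycline-induced cells for no effect and cells given 10 µM MG132 for full effect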
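Concentration-response series (up to 46 uM) were applied to TMD8 dual-reporter cells for 4 h at 37C with doxycycline. Green/red ratio, after filter-overlap correction, defined %Activity; red signal alone was normalised to basal cells and zero luminescence.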
Abeta yeast res: compounds reversing amyloid beta toxicity in yeast | yeast expressing A-beta42, growth rescue, OD600, 48 h; response scale: 0% DMSO, 100% iron-clioquinol control | Potency, µM (series often up to 46.1 µM), most hits filed as activators | 0.063% of 410,000 active | AID 1347071; also: nearly all actives have a fitted effect of over 55% in size
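Yeast growth medium received pinned compounds, then yeast cells expressing toxic A-beta were added; plates incubated at 30 C for 48 hr. Growth read as absorbance at 600 nm, normalized to DMSO and equimolar FeCl3 plus clioquinol controls.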
TDP-43 yeast inh: inhibitors of TDP-43 toxicity in yeast; TDP-43 expressing yeast growth rescue, BacTiter-Glo, 24 h; 1.8% of 410,000 active; Potency, µM (highest dose often 46.1 µM), without a hit: at the top dose growth rescue (activation), most hits filed as activators; AID 652104; also: % of control where 0% means no effect; nearly all actives have a fitted effect of over 50% in size
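Galactose-induced TDP-43 yeast, OD600=0.02, compound pinned; 24 hr, 30 deg C; BacTiter-Glo luminescence for growth. Inhibitors of TDP-43 toxicity read as activators.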
uPA surface inh: blocks generation of uPA at the cell surface | 0.31% of 330,000 active | AID 540303 | cell surface uPA generation assay, qHTS | Potency, µM (highest dose often 38.3 µM), for the others: at the highest dose activity change, negative = inhibition, usual class: inhibitors; active = well fitted inhibition curve with a large enough effect; inconclusive = small, poorly fitted or top-dose-only effect; inactive = no such curve, though single readings can be large or run the other way; tested in mouse RAW 264.7 cells; also: % is scaled to controls: 0 for no effect and ±100 for the full control effect; nearly all actives have a fitted effect of over 55% in size
FUS suppressor: rescues growth of FUS-expressing yeast. 0.24% of 390,000 active. Potency, µM (top dose mostly 76.6 µM), usual class: activators. AID 1347120. S. cerevisiae FUS-expressing, growth rescue, OD600, 24 h;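 also: plate controls were DMSO vehicle for no effect and reference control for full effect; nearly all actives have a fitted effect of over 55% in size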
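Toxicity suppression screen in FUS-yeast. Cells induced with 2% galactose, starting OD 0.005, treated 24hr at 30C with compounds at multiple final concentrations; growth by OD600.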
Numbers without * were called inactive; i = inactive; u = inconclusive; x = no result shown; [ ] = dose if it differs, or a comment. Unless noted, calls follow the shape of the dose curve; as a rule, active = well fitted curve in the direction sought with a large enough effect; inconclusive = small, poorly fitted or top-dose-only effect, or another doubt; inactive = no such curve, though single readings can be large; an effect the other way counts as inactive or inconclusive. Potency is read from the fitted curve at half-maximal effect.

SMILES | aSyn rescue | Chronic BCR inh | Abeta yeast res | TDP-43 yeast inh | uPA surface inh | FUS suppressor
CCN(CC)S(=O)(=O)c1ccc(N2CCOCC2)c(NC(=O)c2ccc(C#N)cc2)c1 | 2.3% | -3.3% | i | 1.1% | 12.1% | 28.2µM*
CCOC(=O)C(C(=O)OCC)C(Nc1cccc(Br)c1)c1ccccc1 (stereo unspecified) | 0.5% | u | i | 12.6µM* | -12.3% | i
S=C(NCCc1ccccc1)N1CCC2CC1c1cc(-c3ccc4c(c3)OCO4)ccc12 (stereo unspecified) | -10.8% | x | i | u | x | i
COc1ccc(N(CC(=O)Nc2ccccc2C)S(=O)(=O)c2ccccc2[N+](=O)[O-])c(OC)c1 | 6.4% | 1.2% | i | 9.5% | -0.6% | i
O=c1[nH][nH]c2c1C(c1ccc(F)cc1)OC(CCc1ccccc1)C2 (stereo unspecified) | 14.2% | x | i | 20µM* | x | i
CN1CCN(c2ccccc2NC(=O)c2ccc([N+](=O)[O-])o2)CC1 | -7.5% | -3.6% | i | -7.6% | 4.47µM* | x
COc1ccc(Nc2ncnc3c2c(C)c(C)n3CCO)cc1 | -0.7% | -0.9% | i | 0.0% | -10.9% | i
COc1ccc(-c2nc(CCl)cs2)cc1 | -3.1% | 1.1% | i | 9.0% | u | i
O=C(COc1ccccc1Cl)Nc1ccc2oc(=O)ccc2c1 | 3.7% | 16.5% | i | -9.7% | 0.9% | i
COc1ccc(C2=CC(=O)C[C@H](c3ccc(OC)cc3)C2)cc1 | 5.1% | 9.5% | i | 14.1µM* | 4.4% | u
COc1ccc(CC(=O)Nc2c(C(N)=O)oc3ccccc23)cc1OC | 6.3% | 5.4% | i | -4.8% | 3.5% | i
Cc1ccc(NC(=O)C2CCCN2S(=O)(=O)c2cccc3nsnc23)c(Br)c1 (stereo unspecified) | x | x | i | 20µM* | x | i
O=[N+]([O-])c1cccc(C=NNc2ccc3ccccc3n2)c1O | 2µM* | x | i | u | -12.5% | x
CCCc1cn(-c2ccc3c(c2)[C@@]2(CC(=O)N(C)C2c2ccccc2)C(=O)N3CC(C)C)nn1 (stereo partly specified) | x | x | x | x | x | i
O=C(c1ccco1)N1CCN(S(=O)(=O)c2cc(Cl)ccc2Cl)CC1 | 13.1% | 0.6% | i | 17.8µM* | -1.0% | i
S=C1SCCCN1Cc1ccc(Cl)cc1 | 2.2% | x | i | 11.2µM* | x | i
CC(=O)N(Cc1cccnc1)c1nc2c(C)cccc2s1 | x | -11.8% | i | u | x | i
Cc1cccc(SCC(=O)Nc2ccc3c(c2)OCCO3)c1 | 23.4% | 1.0% | i | 11.2µM* | -3.6% | i
O=C(Oc1ccc2ccc(O)cc2c1)C1CCCCC1 | -4.2% | 1.5% | i | 22.4µM* | 3.4% | i
O=C(CN1CCOCC1)Nc1nc(-c2ccccc2)cs1 | 13.4% | u | i | -6.1% | 1.9% | i
NS(=O)(=O)c1ccc(NC(=O)c2ccc(OCC3CCCO3)cc2)cc1 (stereo unspecified) | 16.9% | 1.6% | i | -10.0% | 2.2% | i
CCCc1cc(C(=O)Cc2ccc(F)cc2)c(O)cc1O | -49.7% | -0.9% | i | u | 2.5% | i
Cc1ccc(C2=CC(c3ccc(C)cc3)n3ncnc3N2)cc1 (stereo unspecified) | u | x | u | 15.8µM* | -14.0% | i
CCCCCCCCCCS(=O)(=O)N/N=C/c1ccc(O)cc1 | u | 22.8% | i | 14.1µM* | u | i
O=S(=O)(Nc1ccc(N2CCOCC2)cc1)c1c(F)cc(F)cc1Br | 22.4µM* | 4.7% | i | u | x | i
SMILES | aSyn rescue | Chronic BCR inh | Abeta yeast res | TDP-43 yeast inh | uPA surface inh | FUS suppressor
COCCNc1nc(NCc2cccc(Cl)c2)c2cnn(C)c2n1 | x | x | i | 11.7% | x | i
O=C(COC(=O)c1c[nH]c2ccccc12)Nc1ccccc1 | 0.9% | u | i | -2.7% | 1.8% | i
CN(C(=O)CSc1ncnc2ccccc12)C1CCCCC1 | 4.4% | -20.5% | i | 12.6µM* | -8.3% | i
Cc1cccc(NC(=O)N2CCC(CN3CCC(C)CC3)CC2)c1C | x | x | i | -14.6% | x | i
CC(C)(C)c1ccc(CC(=O)N2CCC2(C)C(=O)Nc2cnc3ccccc3c2)cc1 (stereo unspecified) | u | x | i | 17.8µM* | x | u
Cn1cccc1CNC(=O)Nc1ccccc1 | -0.2% | u | i | -12.6% | x | 22.4µM*
COCCNCCOCCOc1ccc(Cl)c(C)c1 | -0.7% | u | i | -7.3% | -0.5% | i
CSCCC(c1nc2ccccc2[nH]1)n1c(=O)c(-c2cc3ccccc3[nH]2)nc2ccccc21 (stereo unspecified) | -19.4% | x | u | 17.8µM* | x | i
CN=c1sc2c(n1C)C(=O)c1ccccc1C2=O | 2.8% | x | i | 11.2µM* | -3.2% | x
CCCCSc1nnc(-c2ccccc2N)c(=O)[nH]1 | -35.8% | u | i | 16.6% | 2.6% | i
COc1ccc(/C=C2\CCC/C(=C\C=N\N(C)C)C2=O)cc1 | -3.4% | u | i | 4.9% | 11.2µM* | i
Cc1nnc2c3ccccc3nc(N3CCN(c4cccc(Cl)c4)CC3)n12 | x | x | i | 25.1µM* | x | i
CSc1ccc(/C=C/C(=O)c2ccc(O)cc2)cc1 | -11.0% | u | u | 14.1µM* | -17.7% | i
O=C(/C=C/c1ccco1)N(Cc1ccc(Cl)cc1)C1CCS(=O)(=O)C1 (stereo unspecified) | 9.4% | -4.3% | i | -34.6% | -11.9% | i
CCOc1ccc(NC(=O)CN(c2ccc(Cl)cc2C)S(=O)(=O)c2ccccc2)cc1 | x | x | i | 7.1% | x | 22.4µM*
Fc1cccc2sc(Nc3nnc(-c4ccco4)o3)nc12 | 16.9% | u | i | -62.0% | -11.4% | i
CCCn1ncc2c(Nc3ccc(C)c(C)c3)ncnc21 | -11.6% | -0.8% | i | 11.2µM* | -2.4% | i
CCCCNC(=S)N=Nc1c(O)[nH]c2ccccc12 | -12.0% | u | i | 0.0% | -2.4% | i
CCc1ccc(-c2nc3cc(NC(=O)c4ccc(C)c(C)c4)ccc3o2)cc1 | x | x | i | -26.7% | x | i
CCN(CC)c1ccc2cc(-c3nc(-c4cc5ccccc5oc4=O)cs3)c(=O)oc2c1 | 1.2% | x | i | -19.0% | 0.6% | i
CC1CCCC/C1=N\NC(=S)NCCc1ccccc1 (stereo unspecified) | 11.1% | u | u | u | -10.9% | i
N/C(=N\OC(=O)c1ccc2c(c1)OCO2)c1cccc(Br)c1 | -37.8% | u | i | 6.31µM* | 6.1% | i
